Source: PubChem (several laboratories)
tim23-1 inh: inhibits growth of tim23-1 mutant yeast. S. cerevisiae tim23-1 growth, BacTiter-Glo luminescence, 24 h. inhibition, % at 20 µM. 1.3% of 330,000 active. AID 463212;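 active means growth inhibition of the mutant yeast at or above 50%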;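 further: temperature-sensitive mutant grown at 25 °C; plate controls were DMSO-treated mutant yeast for no effect and medium wells lacking yeast for full effect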
TIM10 inh: inhibits growth of TIM10 yeast strain; S. cerevisiae TIM10 strain growth, BacTiter-Glo luminescence, 24 h; inhibition, % at 10 µM; 1.4% of 330,000 active;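 active means inhibition of 40% or more at the single tested concentration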;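 further: wild-type TIM10 isogenic control strain grown at permissive 25 °C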
tim10-1 inh: inhibits growth of tim10-1 mutant yeast | 2.2% of 330,000 active | S. cerevisiae tim10-1 ts strain growth, BacTiter-Glo, 24 h | inhibition, % at 20 µM | AID 463190;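 active means inhibition of at least 40%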;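 further: mutant grown at 25 °C; 0% = DMSO wells with yeast and 100% = wells holding no yeast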
NALP1 yeast inh: NALP1 inhibition | S. cerevisiae NALP1/ASC/caspase-1 growth, X-gal OD620, 72 h | 0.61% of 280,000 active | inhibition, % at 10 µM | AID 2071; in the data active means inhibition mostly above about 24%, no sharp cut-off; inactive means mostly below about 32%
V-ATPase pH: alters yeast V-ATPase proton transport | AID 504577 | response, % at 10 µM | 0.37% of 350,000 active | S. cerevisiae, pHLuorin cytosolic pH fluorescence; in the data active means response mostly above about 7.3%, no sharp cut-off; inactive means mostly below about 5.4%; further: actives read high
NLRP3 yeast inh: NALP3 inhibition in yeast | 0.39% of 330,000 active | inhibition, % at 10 µM | Yeast reconstituted NLRP3/ASC/caspase-1, beta-gal luminescence, 24 h;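 active means inhibition of 50% or more; inactive means inhibition below 50%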;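 further: plate controls were induced DMSO wells for no effect and uninduced yeast grown without galactose for full effect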
V-ATPase pH SP: regulators of yeast V-ATPase proton transport; shares compounds with V-ATPase pH; S. cerevisiae pHLuorin cytosolic pH; response, % at 10 µM; 2% of 980 active; AID 602197; in the data active means response above about 24%;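 further: plate controls were vehicle wells for no effect and positive control wells for full effect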
Starred values were filed as active, the others as inactive; nt = not tested or not shown. The list is not random: actives were taken first. Their share in the collection is about 4.2%.

SMILES	tim23-1 inh	TIM10 inh	tim10-1 inh	NALP1 yeast inh	V-ATPase pH	NLRP3 yeast inh	V-ATPase pH SP
O=C(Nc1ccc2oc(-c3cccnc3)nc2c1)c1ccc([N+](=O)[O-])o1	nt	nt	nt	-1.6	11.0*	nt	2.4
Cc1nc(SCC(=O)NCc2ccco2)[nH]c(=O)c1C	11.1	10.2	17.4	-8.6	2.0	10.8	nt
CN(CC(=O)O/N=C(\N)c1ccccn1)S(=O)(=O)c1ccc(Br)cc1	22.7	12.6	31.9	nt	-1.2	19.6	nt
COc1ccccc1C(=O)NCCC(=O)NCCC12CC3CC(CC(C3)C1)C2	41.9	24.7	25.4	7.2	10.5*	1.8	-6.3
CCOC(=O)C1=C(CC)OC(N)=C(C#N)C1c1ccc(NC(C)=O)cc1 (configuration not stated)	15.7	1.9	11.1	24.8	-4.0	-6.1	nt
OCCN(CCO)Cc1csc2ccccc12	5.2	2.6	12.4	30.8	11.6*	12.3	0.0
CN(CC(=O)Nc1ccc(N2CCOCC2)cc1)C(=O)CC(c1ccccc1)c1ccccc1	9.5	-2.7	6.8	-1.9	11.7*	7.9	2.4
Cc1cc(C)n(-c2nnc(NC(C)(C)C)nn2)n1	7.0	9.4	5.8	15.6	-1.7	23.6	nt
CC(C)NC(=O)COc1ccccc1C#N	1.0	6.6	-2.9	-10.7	13.9*	6.0	-1.6
Cc1cc(C)cc(NC(=S)N2CCN(c3ccc(F)cc3)CC2)c1	-12.0	1.4	19.8	-1.4	1.3	-72.2	nt
O=C(CCCOc1ccc(Cl)cc1Cl)N/N=C/c1ccc(Cl)cc1	26.1	6.7	38.7	19.5	-0.1	18.4	nt
COCCCNC(=O)C(Cc1ccccc1)NS(=O)(=O)c1ccc2c(c1)c(=O)n(C)c(=O)n2C (configuration not stated)	-0.1	4.1	-0.9	5.2	16.2*	7.7	-1.9
CCN(CC)C(=O)C1=C(C)N(Cc2ccccc2)C(=O)C(CC(=O)NC2CCCC2)C1 (configuration not stated)	nt	nt	nt	nt	7.1*	nt	-0.9
Cc1ccccc1C(=O)NC(=S)Nc1ccc(S(=O)(=O)N2CCOCC2)cc1	4.4	5.6	3.3	9.4	9.5*	3.6	-2.8
N/C(Cc1cccs1)=N\OC(=O)COc1ccc(Br)cc1	-8.4	-2.8	5.5	14.5	2.5	34.3	nt
CC1CC(C)(C)NC(=S)N1CC(=O)NCc1ccc(F)cc1 (configuration not stated)	-4.1	7.5	14.5	-11.0	8.5*	-2.1	3.2
CSc1nsc(/C=C/Nc2ccc(C(=O)O)cc2)c1C#N	39.1	28.4	38.2	-11.3	-3.2	2.5	nt
CC(C)CC(c1nnnn1Cc1cccs1)N1CCN(c2nc3ccccc3s2)CC1 (configuration not stated)	1.1	27.9	30.2	20.0	-0.4	-3.0	nt
COc1cc(/C=C/C(=O)NC2CCCCC2)cc(OC)c1OC	-5.1	-10.9	-16.9	5.1	8.8*	17.9	2.5
COc1cccc(C2C(C(=O)OCc3ccccc3)=C(C)Nc3ncnn32)c1OC (configuration not stated)	-4.3	5.2	6.9	26.6	8.5*	9.1	-2.3
O=C(N/N=C/c1ccc(O)cc1O)c1ccncc1	1.1	13.8	-8.8	-9.4	6.8*	-8.1	-2.1
COC/C=C/C1=CC2=CC(=O)C(C)(OC(=O)c3cnc4ccccc4n3)C(=O)C2=CN1C1CC1 (configuration not stated)	-8.0	-5.8	0.0	nt	12.0*	2.8	-3.0
N#CC1=C(N)Oc2c(ccc3cccnc23)C1c1cccnc1 (configuration not stated)	10.6	6.9	21.7	-11.8	9.7*	20.1	-0.5
COc1ccc(C2C3=C(CC(C)(C)CC3=O)Oc3ncn4nc(-c5ccccc5)nc4c32)cc1 (configuration not stated)	nt	nt	nt	nt	12.2*	nt	-1.1
COc1ccc(NS(=O)(=O)c2ccc(C)c(C(=O)NCC(c3ccco3)N3CCCCC3)c2)cc1 (configuration not stated)	-26.2	-12.1	-22.4	nt	9.9*	-2.3	-1.7
SMILES	tim23-1 inh	TIM10 inh	tim10-1 inh	NALP1 yeast inh	V-ATPase pH	NLRP3 yeast inh	V-ATPase pH SP
CCC(=O)C1CCCN(C(=O)c2cccc(OC3CCN(S(C)(=O)=O)CC3)c2)C1 (configuration not stated)	13.8	4.3	7.1	12.0	12.1*	10.3	-0.6
COc1ccccc1CNS(=O)(=O)c1ccc2c(c1)CCCN2C(C)=O	9.2	3.5	20.7	-10.1	12.5*	-4.7	-17.8
O=C(CC(O)(c1ccccc1)C(F)(F)C(F)F)c1cccs1 (configuration not stated)	5.0	16.1	6.5	23.2	2.9	3.8	nt
Oc1[nH]c2ccccc2c1N=Nc1ccccn1	nt	nt	nt	nt	1.7	nt	nt
COC(=O)c1cc(Br)c(=O)n(-c2cc(C)on2)c1	7.8	-19.6	1.5	-20.5	8.0*	1.9	-2.5
CN(c1ccccc1)S(=O)(=O)c1cccc(NC(=O)CSc2n[nH]c(N)n2)c1	4.6	1.4	-3.8	2.8	3.3	-7.0	nt
Oc1c(Br)cc(Br)c2cccnc12	nt	nt	nt	nt	-3.6	nt	nt
COc1ccc(-c2cc(C(=O)Nc3c(C)n(C)n(-c4ccccc4)c3=O)no2)cc1	5.8	-1.9	3.5	0.9	9.2	-2.6	nt
Fc1cccc(Cl)c1CNn1cn[nH]c1=S	7.8	8.8	14.1	-7.5	11.2*	28.9	4.5
COc1cccc(N(CC(=O)NC2CCCCC2)C(=O)CCC(=O)Nc2nccs2)c1	16.3	10.9	-0.5	8.6	1.9	16.3	nt
COCCN(CCOC)S(=O)(=O)c1ccc(NC(=O)c2cnccn2)cc1	10.6	6.0	6.0	5.4	-2.8	13.2	nt
Cc1ccc(C)c(S(=O)(=O)N2CCN(C(=O)Cc3ccsc3)CC2)c1	32.0	6.8	12.5	-5.0	0.4	23.8	nt
O=C(c1ccc([N+](=O)[O-])o1)N1CCN(c2nc3c(F)cc(F)cc3s2)CC1	-8.1	37.0	20.0	nt	31.0*	18.6	40.5*
CCOC(=O)c1c(N)sc(C(=O)N(C)C)c1C	5.1	1.0	-1.8	5.1	14.6*	11.5	-1.0
COc1ccc(C(=O)C=Cc2cccs2)c(O)c1	nt	nt	nt	nt	-0.7	nt	nt
CCCCC(=O)NC(c1cccc([N+](=O)[O-])c1)c1ccc2cccnc2c1O (configuration not stated)	nt	nt	nt	nt	0.5	nt	nt
Cc1ccc(C(=O)Cn2c(NCCO)nc3ccccc32)cc1	0.4	-1.4	1.9	26.2	-1.6	-3.9	nt
Cc1ccc(C(=O)NNC(=O)c2ccco2)cc1	-4.5	1.5	3.7	10.6	16.8*	-8.6	0.3
O=C(NCc1nnc2c(C(F)(F)F)cc(Cl)cn12)c1ccco1	-15.9	8.7	0.2	22.5	-2.3	-5.9	nt
CC(Sc1nnc(-c2ccc(Cl)cc2Cl)n1Cc1ccccc1)C(=O)Nc1nccs1 (configuration not stated)	29.5	10.2	28.7	5.8	2.3	8.0	nt
S=c1[nH]nc(C2CC2)n1Cc1ccccc1	23.3	-1.6	3.6	-18.7	4.5	10.5	nt
CC1=NN(c2ccccc2)C(=O)/C1=C/N(C)C	5.9	-16.4	5.9	-4.6	-0.2	21.9	nt
